Test results from PubChem BioAssay (NCATS).
Records with an inconclusive call do not appear. Activity calls are given as the source filed them. Unless noted, calls follow the shape of the dose curve; as a rule, active = well fitted curve in either direction with a large enough effect (not every such curve was filed as active); inconclusive = small, poorly fitted or top-dose-only effect, or another doubt; inactive = flat fitted curve, though single readings scatter.

Assays:
[1] = AP1 Signaling Pathway (AID 357); conditions: ME-180 AP-1-bla reporter, EGF-induced, beta-lactamase ratio, 5 h; at 17.2 µM (top of the series) unless noted; also: % is scaled to controls: 0 for no effect and ±100 for the full control effect
In short: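 AP-1-bla ME-180 cells with beta-lactamase reporter under AP-1 response element, stimulated with EC50 EGF; compounds titrated, 5 hours at 37 degrees Celsius. CCF4 read at 460/530 nm ratio; positive and negative modulators judged by AC50.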

[2] = NFAT Signaling Pathway (AID 444); conditions: Jurkat NFAT-bla M1, carbachol, beta-lactamase ratio, 5 h; at 17.2 µM (top of the series) unless noted;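 also: carbachol stimulus at about its EC50 of 1 µM final; % is scaled to controls: 0 for no effect and ±100 for the full control effect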
In short: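 Read-out: CCF4 FRET ratio (460 nm/530 nm) after 1 h RT dye loading, used for %activity and AC50 from titration series. Cells: Jurkat NFAT-β-lactamase/M1 line, treated with compound plus 1 uM carbachol for 5 h, 37 °C.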

[3] = Stat Signaling Pathway (AID 446); conditions: ME-180 SIE beta-lactamase reporter, IL-6 stimulated, 5 h; at 17.2 µM (top of the series) unless noted;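 also: ME-180 cervical cancer cells given 40 pM IL-6 alongside compound; SIE-controlled beta-lactamase reporter measured as 460/530 nm FRET emission ratio; % is scaled to controls: 0 for no effect and ±100 for the full control effect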
In short: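 Screening format detects activators and inhibitors alike: ME-180 SIE-bla cells stimulated at 40 pM IL-6 for 5 hrs with compound, then dual-emission beta-lactamase read at 405 nm excitation.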

[4] = target: Glucocorticoid receptor (Homo sapiens) (UniProt P04150); test: GR-GFP Redistribution (AID 450;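 active = compounds whose dose series gives a full or clear partial fitted curve of increased nuclear translocation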; also: potency is read from the fitted curve at half-maximal effect)
Sequence of Glucocorticoid receptor (Homo sapiens) (P04150 whole entry, looked up, the tested form may be a part): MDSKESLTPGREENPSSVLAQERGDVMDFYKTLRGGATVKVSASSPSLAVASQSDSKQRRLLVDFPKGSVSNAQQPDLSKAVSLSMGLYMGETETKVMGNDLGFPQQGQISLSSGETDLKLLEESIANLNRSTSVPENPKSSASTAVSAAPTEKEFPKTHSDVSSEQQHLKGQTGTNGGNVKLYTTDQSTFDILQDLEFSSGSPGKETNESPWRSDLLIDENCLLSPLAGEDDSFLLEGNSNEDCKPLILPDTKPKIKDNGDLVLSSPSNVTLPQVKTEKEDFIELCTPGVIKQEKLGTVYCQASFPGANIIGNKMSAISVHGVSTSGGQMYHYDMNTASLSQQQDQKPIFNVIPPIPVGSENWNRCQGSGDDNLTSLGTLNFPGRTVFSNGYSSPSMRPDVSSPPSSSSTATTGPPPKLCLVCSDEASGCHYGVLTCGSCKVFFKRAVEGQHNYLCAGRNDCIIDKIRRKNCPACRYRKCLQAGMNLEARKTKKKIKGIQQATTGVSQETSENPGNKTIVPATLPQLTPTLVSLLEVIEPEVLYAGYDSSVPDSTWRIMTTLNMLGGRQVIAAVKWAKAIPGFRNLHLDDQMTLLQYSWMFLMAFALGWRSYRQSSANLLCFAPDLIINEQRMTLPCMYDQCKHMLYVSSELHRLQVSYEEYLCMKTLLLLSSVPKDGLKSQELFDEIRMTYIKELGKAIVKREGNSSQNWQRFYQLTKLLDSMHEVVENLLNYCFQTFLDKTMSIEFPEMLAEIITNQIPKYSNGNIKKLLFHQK

[5] = target: Guanine nucleotide-binding protein G(i) subunit alpha-1 (Homo sapiens) (UniProt P63096); test: qHTS Assay for Inhibitors of RGS12 GoLoco Motif Activity (Green Fluorophore) (AID 879; active = well fitted curve in the direction sought with a large enough effect; an effect the other way counts as inactive or inconclusive;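 also: 0% = labeled peptide with Gαi1 and full inhibition = labeled peptide alone without protein; negative values mean loss of peptide binding seen as reduced polarization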)
Sequence of Guanine nucleotide-binding protein G(i) subunit alpha-1 (Homo sapiens) (P63096 whole entry, looked up): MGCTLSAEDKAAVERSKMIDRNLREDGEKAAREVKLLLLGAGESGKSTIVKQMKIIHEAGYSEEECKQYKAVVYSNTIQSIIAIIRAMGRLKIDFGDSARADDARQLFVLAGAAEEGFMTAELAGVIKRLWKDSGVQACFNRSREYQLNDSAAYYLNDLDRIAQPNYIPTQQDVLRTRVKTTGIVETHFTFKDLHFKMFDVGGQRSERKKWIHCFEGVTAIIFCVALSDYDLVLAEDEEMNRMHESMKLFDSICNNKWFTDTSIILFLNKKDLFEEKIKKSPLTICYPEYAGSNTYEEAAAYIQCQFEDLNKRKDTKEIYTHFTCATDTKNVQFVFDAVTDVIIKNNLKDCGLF
In short: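 Fluorescence polarization assay: 50 nM Gαi1 with 10 nM FITC-labeled RGS12 GoLoco peptide in 10 mM Tris pH 7.5, 150 mM NaCl, 0.1 mM GDP, 0.05% NP40, 10 min at room temperature with compound.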

[6] = qHTS Assay for Identification of Small Molecule Antagonists for NFkB Signaling Pathway (AID 895; active = well fitted inhibition curve with a large enough effect in the signal ratio, with a control signal flat, not every such curve was filed as active; the % refers to the signal ratio; also: % is scaled to controls: 0 for no effect and ±100 for the full control effect)
In short: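 Beta-lactamase reporter read-out (460 and 530 nm emission ratio, 405 nm excitation, 2 hrs substrate loading RT) after 5 hr stimulation with 10 pM TNF alpha in compound-treated NFkB-bla ME-180 cells in low-serum medium.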

[7] = qHTS Assay for Identification of Small Molecule Agonists for Thrombopoietin (TPO) Signaling Pathway (AID 917; active = well fitted curve in the direction sought with a large enough effect; an effect the other way counts as inactive or inconclusive; also: % is scaled to controls: 0 for no effect and ±100 for the full control effect)
In short: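 We measured Glycoprotein IIb promoter–luciferase output in IL-3-starved Ba/F3 murine cells expressing the human TPO receptor after 24 hrs at 37 C with compounds and 26 pM TPO.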

[8] = target: Muscarinic acetylcholine receptor M1 (Rattus norvegicus) (UniProt P08482); test: qHTS Assay for Antagonists of Acetylcholine Muscarinic M1 Receptor: Kinetic Measurement of Intracellular Calcium Response (AID 943; active = well fitted curve in the direction sought with a large enough effect; an effect the other way counts as inactive or inconclusive; also: nearly all actives have a fitted effect of over 75% in size)
Sequence of Muscarinic acetylcholine receptor M1 (Rattus norvegicus) (P08482 whole entry, looked up): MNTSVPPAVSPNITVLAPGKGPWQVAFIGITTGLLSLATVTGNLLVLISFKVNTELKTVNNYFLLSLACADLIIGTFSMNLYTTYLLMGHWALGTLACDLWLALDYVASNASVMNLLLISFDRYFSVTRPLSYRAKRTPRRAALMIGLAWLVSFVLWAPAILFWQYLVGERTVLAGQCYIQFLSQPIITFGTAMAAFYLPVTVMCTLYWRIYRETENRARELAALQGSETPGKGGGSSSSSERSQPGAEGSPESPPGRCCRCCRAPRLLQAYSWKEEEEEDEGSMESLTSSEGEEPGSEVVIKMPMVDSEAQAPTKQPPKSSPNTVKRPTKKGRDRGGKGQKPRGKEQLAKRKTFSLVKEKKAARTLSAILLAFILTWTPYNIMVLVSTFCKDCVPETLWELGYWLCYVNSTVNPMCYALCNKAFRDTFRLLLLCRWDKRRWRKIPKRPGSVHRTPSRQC
In short: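 CHO cells expressing rat M1 receptor, Fluo-4 loaded, preincubated 10 min with compound, then stimulated with EC80 carbachol (100 nM final). Kinetic calcium fluorescence over 4 min; response taken as peak over basal signal.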

[9] = target: Pyruvate kinase (Leishmania mexicana) (UniProt Q27686); test: qHTS Validation Assay for Inhibitors of Leishmania Mexicana Pyruvate Kinase (AID 945; active = well fitted curve in the direction sought with a large enough effect; an effect the other way counts as inactive or inconclusive;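 also: 0% = DMSO only neutral control wells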)
Sequence of Pyruvate kinase (Leishmania mexicana) (Q27686 2-499 E452W): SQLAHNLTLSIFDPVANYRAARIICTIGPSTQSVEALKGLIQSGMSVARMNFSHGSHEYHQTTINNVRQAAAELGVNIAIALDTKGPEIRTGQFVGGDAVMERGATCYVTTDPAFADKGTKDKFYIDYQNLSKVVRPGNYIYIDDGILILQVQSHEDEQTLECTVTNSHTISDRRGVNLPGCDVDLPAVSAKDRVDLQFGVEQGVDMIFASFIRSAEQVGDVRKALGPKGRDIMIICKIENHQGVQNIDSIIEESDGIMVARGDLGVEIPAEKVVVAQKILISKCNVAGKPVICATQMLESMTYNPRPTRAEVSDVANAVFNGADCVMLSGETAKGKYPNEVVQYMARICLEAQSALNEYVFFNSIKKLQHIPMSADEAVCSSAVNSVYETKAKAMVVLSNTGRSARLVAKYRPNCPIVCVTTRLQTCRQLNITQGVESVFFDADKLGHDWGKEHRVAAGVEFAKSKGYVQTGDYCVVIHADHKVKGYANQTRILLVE
In short: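 An endpoint luciferase assay: 0.2 nM LmPYK E451W turns over 0.5 mM PEP with 0.1 mM ADP for 1 h at room temperature, pH 7.2, before PKLight addition. Values are normalized to DMSO-only wells.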

[10] = target: Pyruvate kinase PKM (Homo sapiens) (UniProt P14618); test: qHTS Assay for Activators of Human Muscle Pyruvate Kinase (AID 954; active = well fitted curve in the direction sought with a large enough effect, not every such curve was filed as active;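 also: 0% = uninhibited enzyme and -100% = no enzyme or full thiadiazolimine inhibition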)
Sequence of Pyruvate kinase PKM (Homo sapiens) (P14618 whole entry, looked up): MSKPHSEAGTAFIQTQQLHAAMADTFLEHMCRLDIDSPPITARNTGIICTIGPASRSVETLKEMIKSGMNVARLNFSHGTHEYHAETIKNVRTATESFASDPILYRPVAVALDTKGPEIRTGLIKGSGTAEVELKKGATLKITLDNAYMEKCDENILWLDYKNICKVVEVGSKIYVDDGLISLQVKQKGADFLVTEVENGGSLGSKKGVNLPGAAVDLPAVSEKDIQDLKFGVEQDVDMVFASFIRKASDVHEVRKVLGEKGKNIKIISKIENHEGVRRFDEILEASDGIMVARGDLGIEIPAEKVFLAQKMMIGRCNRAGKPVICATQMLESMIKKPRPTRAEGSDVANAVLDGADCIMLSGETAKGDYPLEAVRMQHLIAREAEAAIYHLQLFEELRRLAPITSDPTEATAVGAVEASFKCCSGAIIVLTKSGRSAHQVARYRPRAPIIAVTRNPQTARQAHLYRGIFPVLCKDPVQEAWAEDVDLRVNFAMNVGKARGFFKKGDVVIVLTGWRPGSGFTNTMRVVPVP
In short: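 Reaction: 0.1 nM purified PKM2 with 0.5 mM phosphoenolpyruvate and 0.1 mM ADP, room temperature, 1 h. Readout: luciferase-based ATP luminescence after stop reagent. Activators judged against a 0.3 nM enzyme column.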

[11] = target: Alpha-galactosidase A (Homo sapiens) (UniProt P06280); test: Counterscreen for Glucocerebrosidase Inhibitors: qHTS Assay for Human alpha-Galactosidase at pH 4.5 (AID 992; active = well fitted curve in the direction sought with a large enough effect; an effect the other way counts as inactive or inconclusive; also: 0% is about no effect)
Sequence of Alpha-galactosidase A (Homo sapiens) (P06280 whole entry, looked up): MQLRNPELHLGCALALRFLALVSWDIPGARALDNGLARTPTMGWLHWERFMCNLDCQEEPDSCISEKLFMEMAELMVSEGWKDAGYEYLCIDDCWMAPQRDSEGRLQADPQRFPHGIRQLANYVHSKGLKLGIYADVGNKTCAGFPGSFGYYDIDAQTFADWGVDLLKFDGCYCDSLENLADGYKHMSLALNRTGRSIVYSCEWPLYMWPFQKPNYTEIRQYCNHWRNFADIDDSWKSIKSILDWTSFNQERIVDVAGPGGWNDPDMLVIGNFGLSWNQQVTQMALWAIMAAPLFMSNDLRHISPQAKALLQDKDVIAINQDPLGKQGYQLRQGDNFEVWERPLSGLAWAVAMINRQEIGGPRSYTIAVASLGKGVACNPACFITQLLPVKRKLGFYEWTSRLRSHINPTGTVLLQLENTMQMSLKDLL
In short: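 Concentration-response curves (0.7 nM to 77 uM final) were modeled with the Hill equation to give AC50. Reactions: 2 nM enzyme, 80 uM fluorogenic alpha-galactoside, pH 4.5 citric acid buffer, 20 min, room temperature.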

[12] = target: alpha-glucosidase (Oryza sativa, rice) (UniProt Q653V4); test: Counterscreen for Glucocerebrosidase Inhibitors: qHTS Assay for Rice alpha-Glucosidase at pH 5.0 (AID 997; active = well fitted curve in the direction sought with a large enough effect; an effect the other way counts as inactive or inconclusive;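 also: 0% = full activity with enzyme and -100% = basal without enzyme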)
In short: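 Rice alpha-glucosidase (4 nM final) with 400 uM 4-methylumbelliferyl-alpha-D-glucopyranoside in citrate buffer pH 5.0, 20 min at room temperature, stopped at pH 10; fluorescence 365/440 nm, compounds 0.7 nM–77 uM, AC50 from Hill fits.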

[13] = target: Glucocorticoid receptor (Homo sapiens) (UniProt P04150); test: GR-EFC Redistribution (AID 451; calls by dose curve; also: potency is read from the fitted curve at half-maximal effect); conditions: CHO-K1 GR-EFC translocation, beta-gal luminescence, 2 h
In short: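 Translocation of GR-ED fusion to nuclear EA restores b-gal, read by luminescence after 1 h room-temperature detection. Engineered CHO-K1 biosensor cells, 1,000/well, exposed 2 h at 37 C to titrations up to 46 uM final.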

[14] = target: Mitogen-activated protein kinase 10 (Mus musculus) (UniProt Q61831); test: JNK3 AlphaScreen Assay (AID 530)
In short: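 Compound titrations were preincubated 15 minutes at room temperature with substrate, antibody and pre-activated JNK3-containing HepG2 lysate. Reactions were started with 10 uM ATP and stopped with EDTA-containing bead buffer for AlphaScreen detection.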

[15] = target: 3',5'-cyclic-AMP phosphodiesterase 4B (Homo sapiens) (UniProt Q07343); test: qHTS Assay for Inhibitors of PDE-IV (AID 607; active = well fitted activation curve with a large enough effect in the main read-out, with a control signal flat, not every such curve was filed as active; also: % of control where 0% means no effect)
Sequence of 3',5'-cyclic-AMP phosphodiesterase 4B (Homo sapiens) (Q07343 whole entry, looked up): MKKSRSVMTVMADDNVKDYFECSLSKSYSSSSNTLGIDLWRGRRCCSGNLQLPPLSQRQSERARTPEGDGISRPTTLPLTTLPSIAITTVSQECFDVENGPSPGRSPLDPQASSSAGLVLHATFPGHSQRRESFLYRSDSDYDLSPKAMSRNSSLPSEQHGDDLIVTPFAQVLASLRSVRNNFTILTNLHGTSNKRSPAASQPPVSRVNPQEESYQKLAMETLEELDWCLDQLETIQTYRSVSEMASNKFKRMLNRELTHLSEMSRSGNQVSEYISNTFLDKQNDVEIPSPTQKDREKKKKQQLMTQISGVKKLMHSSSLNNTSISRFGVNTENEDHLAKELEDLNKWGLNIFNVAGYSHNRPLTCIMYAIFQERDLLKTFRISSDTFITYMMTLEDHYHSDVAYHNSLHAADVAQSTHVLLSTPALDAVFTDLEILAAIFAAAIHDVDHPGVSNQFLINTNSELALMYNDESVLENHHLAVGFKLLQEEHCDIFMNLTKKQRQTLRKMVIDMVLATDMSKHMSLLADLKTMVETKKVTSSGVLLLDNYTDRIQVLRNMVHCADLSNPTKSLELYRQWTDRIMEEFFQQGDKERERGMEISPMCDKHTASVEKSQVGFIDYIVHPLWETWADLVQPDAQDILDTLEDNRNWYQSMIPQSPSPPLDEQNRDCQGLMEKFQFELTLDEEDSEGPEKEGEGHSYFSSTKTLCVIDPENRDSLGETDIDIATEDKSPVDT
In short: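 The readout is membrane depolarisation from a cAMP-sensing CNG channel, detected with a potential dye at ex 535/em 590. Cells were HEK293-derived (endogenous PDE-IV) at 1000 cells/well, titrated up to 22.9 uM final.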

[16] = qHTS Assay for Identification of Small Molecule Agonists for Hypoxia Response Element Signaling Pathway (AID 914; active = well fitted activation curve with a large enough effect in the signal ratio, with a control signal flat, not every such curve was filed as active; the % refers to the signal ratio; also: potency is read from the fitted curve at half-maximal effect; as to activation: % of control where 0% means no effect); conditions: ME-180 (cervical carcinoma) HRE-bla reporter, beta-lactamase ratio, CoCl2, 17 h; activation: hits give high values
In short: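 In Opti-MEM containing 0.5% dialyzed FBS and 10 mM HEPES, ME-180 HRE-bla cells received a compound titration and EC50 CoCl2. They were incubated 17 hours, then CCF4-loaded 2.5 hours at room temperature before ratio reading.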

CCNC(=O)[C@@H]1O[C@@H](n2cnc3c(N)nc(NCCc4ccc(CCC(=O)O)cc4)nc32)[C@H](O)[C@@H]1O
inactive: activity change, negative = inhibition [1] -2.01% [at 38 µM] | activity change, negative = inhibition [2] 4.74% [at 38 µM] | activity, negative = inhibition [3] 22.6% [at 38 µM] | Potency [4] > 46 µM | outcome [5] | Potency [6] | Potency [7] | Potency [8] | Potency [9] | outcome [10] | outcome [11] | outcome [12]

CCOC(=O)c1cnc(SC2CC(=O)N(c3cccc(OC)c3)C2=O)nc1N (stereo not given)
inactive: activity change, negative = inhibition [1] -16% | activity change, negative = inhibition [2] -6.66% | activity, negative = inhibition [3] -12.1% | Potency [4] > 20.6 µM

COc1cccc(OC)c1OCCNC[C@@H]1CSc2ccccc2O1
inactive: activity change, negative = inhibition [1] 18% [at 38 µM] | activity change, negative = inhibition [2] -12.7% [at 38 µM] | activity, negative = inhibition [3] -23.8% [at 38 µM] | Potency [4] > 46 µM | Potency [13] > 46 µM | Potency [14] | Potency [15] | outcome [5] | Potency [6] | Potency [7] | Potency [9] | outcome [10] | outcome [11] | outcome [12]

CC1(C)Cc2nc(NCCN3CCOCC3)c(C#N)cc2CO1
inactive: activity change, negative = inhibition [1] 7.57% | activity change, negative = inhibition [2] 7.63% | activity, negative = inhibition [3] 11% | Potency [4] > 20.6 µM | activation [16] 3.3%

Cc1cccc(-n2ncc3c(NCc4ccco4)ncnc32)c1
inactive: activity change, negative = inhibition [1] -15.1% | activity change, negative = inhibition [2] -12.4% | activity, negative = inhibition [3] -20.3% | Potency [4] > 20.6 µM | activation [16] 8.46%

CCCCOC(=O)Nc1ccc(S(=O)(=O)Nc2nc(C)cc(C)n2)cc1
inactive: activity change, negative = inhibition [1] -5.25% | activity change, negative = inhibition [2] -8.58% | activity, negative = inhibition [3] -5.4% | Potency [4] > 20.6 µM | activation [16] -6.31%

CCC(C(=O)Nc1ncn[nH]1)(C(F)(F)F)C(F)(F)F
inactive: activity change, negative = inhibition [1] 3.02% | activity change, negative = inhibition [2] -11.9% | activity, negative = inhibition [3] 13% | Potency [4] > 20.6 µM | activation [16] -10.1%

CCOc1ccc(NC(=O)c2nn(C)cc2Br)cc1
inactive: activity change, negative = inhibition [1] 1.01% | activity change, negative = inhibition [2] 4.54% | activity, negative = inhibition [3] 3.62% | Potency [4] > 20.6 µM | activation [16] 5.55%

CN(CCNC(=O)c1ccc(/C=N/O)nc1)Cc1ccccc1
inactive: activity change, negative = inhibition [1] 0.297% | activity change, negative = inhibition [2] -21.1% | activity, negative = inhibition [3] -0.957% | Potency [4] > 20.6 µM | activation [16] 9.65%

CCCC(CCC(=O)Nc1ccc(C(=O)OCC)cc1)C(=O)O (stereo not given)
inactive: activity change, negative = inhibition [1] 4.36% | activity change, negative = inhibition [2] 0.831% | activity, negative = inhibition [3] 3.58% | Potency [4] > 20.6 µM | activation [16] 10%

N#Cc1nc(COc2ccccc2)oc1N1CCCC1
inactive: activity change, negative = inhibition [1] -20.4% | activity change, negative = inhibition [2] 4.75% | activity, negative = inhibition [3] 0.032% | Potency [4] > 20.6 µM | activation [16] -0.614%

COC(=O)[C@H]1CCCN1C(=O)Nc1cccc(Oc2c(F)c(F)c(F)c(F)c2F)c1
inactive: activity change, negative = inhibition [1] -14.6% | activity change, negative = inhibition [2] -9.08% | activity, negative = inhibition [3] -7.79% | Potency [4] > 20.6 µM | activation [16] -9.38%

CC(C)COC(=O)CCNc1n[nH]c(=O)[nH]c1=O
inactive: activity change, negative = inhibition [1] 12.9% | activity change, negative = inhibition [2] 4.96% | activity, negative = inhibition [3] 1.49% | Potency [4] > 20.6 µM | activation [16] -10.2%

O=C1C(=O)N(Cc2cccnc2)C(c2ccccn2)/C1=C(/O)c1ccccc1 (stereo not given)
inactive: activity change, negative = inhibition [1] -5.8% | activity change, negative = inhibition [2] -4.6% | activity, negative = inhibition [3] 4.87% | Potency [4] > 20.6 µM | activation [16] 2.14%

CN(C)c1ccc(C=Nc2cnn(C)c2C(N)=O)cc1
inactive: activity change, negative = inhibition [1] -9.71% | activity change, negative = inhibition [2] 2.44% | activity, negative = inhibition [3] -12.3% | Potency [4] > 20.6 µM | activation [16] -1.16%

C=CCn1c(N)c(C(=O)OC(C)(C)C)c2nc3ccccc3nc21
active: Potency [16] 10 µM
inactive: activity change, negative = inhibition [1] -16.9% | activity change, negative = inhibition [2] 3.64% | activity, negative = inhibition [3] -6.1% | Potency [4] > 20.6 µM

CCCCOc1ccc(C(=O)Nc2ccc(N3CCN(C(C)=O)CC3)cc2)cc1
active: Potency [16] 2.51 µM
inactive: activity change, negative = inhibition [1] -6.71% | activity change, negative = inhibition [2] 11.1% | activity, negative = inhibition [3] -7.6% | Potency [4] > 20.6 µM

COC(=O)c1ccc(C(=O)OC)c(NC(=O)c2cc3ccccc3o2)c1
inactive: activity change, negative = inhibition [1] -4.57% | activity change, negative = inhibition [2] 3.55% | activity, negative = inhibition [3] 8.58% | Potency [4] > 20.6 µM | activation [16] -0.252%

COc1ccc(C2CC(C(F)(F)F)n3ncc(C(=O)Nc4cccc(O)c4)c3N2)cc1OC (stereo not given)
inactive: activity change, negative = inhibition [1] -24.1% | activity change, negative = inhibition [2] -0.0394% | activity, negative = inhibition [3] -21.1% | Potency [4] > 20.6 µM | activation [16] -22.3%

Cc1nn(-c2ccccc2)c2c1C(=O)NC(=O)C(C)(C)C2
inactive: activity change, negative = inhibition [1] -3.8% | activity change, negative = inhibition [2] 0.783% | activity, negative = inhibition [3] 3.56% | Potency [4] > 20.6 µM | activation [16] -11.1%

N#Cc1c(NC(=O)CCC(=O)O)sc2c1CCCC2
inactive: activity change, negative = inhibition [1] -1.32% | activity change, negative = inhibition [2] -1.33% | activity, negative = inhibition [3] -10% | Potency [4] > 20.6 µM | activation [16] -23.4%

CCOc1cccc(N2C(=O)CC(N(CCc3ccc(OC)c(OC)c3)C(=O)CC)C2=O)c1 (stereo not given)
inactive: activity change, negative = inhibition [1] -28.7% | activity change, negative = inhibition [2] 0.637% | activity, negative = inhibition [3] 3.67% | Potency [4] > 20.6 µM | activation [16] 11%

COc1cc(C2C3C(=O)N(c4ccc(F)cc4)C(=O)C3ON2c2ccccc2)ccc1O (stereo not given)
inactive: activity change, negative = inhibition [1] -17.6% | activity change, negative = inhibition [2] 0.386% | activity, negative = inhibition [3] -1.27% | Potency [4] > 20.6 µM | activation [16] -4.56%

O=C(O)C(Cc1c[nH]c2ccccc12)NS(=O)(=O)c1cccc2nsnc12 (stereo not given)
inactive: activity change, negative = inhibition [1] 4.19% | activity change, negative = inhibition [2] 3.61% | activity, negative = inhibition [3] 6.46% | Potency [4] > 20.6 µM | activation [16] -7.91%

Cc1cc(/C=N\O)c(C)n1-c1ccncc1
inactive: activity change, negative = inhibition [1] 0.0567% | activity change, negative = inhibition [2] 23.9% | activity, negative = inhibition [3] -5.06% | Potency [4] > 20.6 µM | activation [16] 1.93%

O=C1C2ON(c3ccccc3)C(c3cccnc3)C2C(=O)N1Cc1ccccc1 (stereo not given)
inactive: activity change, negative = inhibition [1] -15.2% | activity change, negative = inhibition [2] -1.42% | activity, negative = inhibition [3] -8.95% | Potency [4] > 20.6 µM | activation [16] 1.83%
